High-throughput results deposited in PubChem BioAssay by National Center for Advancing Translational Sciences (NCATS).
This is a sample that favours compounds with a hit; in the whole collection about 10% have one here.
HP1b binding inh = HTS for Inhibitors of HP1-beta Chromodomain Interactions with Methylated Histone Tails | Chromobox protein homolog 1 (Homo sapiens), P83916 | 390,000 tested, 0.56% active | Potency, µM (doses to about 114 µM), for the others: at the top dose activity change, negative = inhibition, usual class: inhibitors | AlphaScreen HP1-beta / biotin-H3K9me3 peptide binding; also: potency is read from the fitted curve at half-maximal effect; nearly all actives have a fitted effect of over 70% in size
Target sequence (P83916 whole entry, looked up): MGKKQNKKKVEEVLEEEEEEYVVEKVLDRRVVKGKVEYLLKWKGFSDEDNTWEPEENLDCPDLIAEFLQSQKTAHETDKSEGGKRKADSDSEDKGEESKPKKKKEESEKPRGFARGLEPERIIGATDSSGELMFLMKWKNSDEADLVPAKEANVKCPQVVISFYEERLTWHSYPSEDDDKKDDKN
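AlphaScreen: HP1-beta (50 nM) preformed 30 min with biotin-H3(1-18)K9me3 peptide (50 nM) in PBS pH 7.4, 0.01% Tween-20. Compound added for 30 min at RT, then streptavidin donor/nickel chelate acceptor beads (10 ug/mL) for 30 min.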
JMJD2A Tudor = qHTS Assay for Inhibitors of JMJD2A-Tudor Domain. Lysine-specific demethylase 4A (Homo sapiens), O75164. AlphaScreen JMJD2A-Tudor / H3K4me3 peptide binding. Potency, µM (series often up to 114 µM), for the others: top-dose activity change, negative = inhibition, actives largely listed as inhibitors. 390,000 tested, 4.4% active; also: potency is read from the fitted curve at half-maximal effect; % is scaled to controls: 0 for no effect and ±100 for the full control effect; nearly all actives have a fitted effect of over 50% in size
Six1-Eya2 blk = qHTS Assay for Inhibitors of the Six1/Eya2 Interaction; AlphaScreen GST-Six1/His-Eya2 binding, biochemical; hits give low values; activity change, % (no concentration beside the values); 360,000 tested, 0.56% active; AID 651725, 2012; in the data active = activity change below about -65%; inconclusive = mostly about -30% to -63%; also: % is scaled to controls: 0 for no effect and ±100 for the full control effect
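Compounds are tested against tagged Six1 and Eya2 proteins bridged by glutathione donor and nickel acceptor beads; after a one-hour incubation at 37 °C without light, AlphaScreen emission is recorded.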
BAZ2B block = qHTS Assay for Inhibitors of BAZ2B | Bromodomain adjacent to zinc finger domain protein 2B (Homo sapiens), Q9UIF8 | AlphaScreen BAZ2B-H3K14Ac peptide displacement | Potency, µM (highest dose often 114 µM), without a hit: at the top dose activity change, negative = inhibition, most hits filed as inhibitors | 360,000 tested, 4.4% active | AID 504333, 2011; also: potency is read from the fitted curve at half-maximal effect; % is scaled to controls: 0 for no effect and ±100 for the full control effect; nearly all actives have a fitted effect of over 60% in size
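BAZ2B 50 nM plus b-H3(5-23)K14Ac 50 nM, PBS pH 7.4/0.01% Tween-20, 30 min RT; compound added (max 110 uM), 30 min RT; streptavidin donor/Ni-chelate acceptor beads 10 ug/mL final, 20 min dark; AlphaScreen read.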
G9a inh = qHTS Assay for Inhibitors of Histone Lysine Methyltransferase G9a; 350,000 tested, 8.8% active; AID 504332, 2011; G9a H3K9 monomethylation, AlphaScreen, 2 h; Histone-lysine N-methyltransferase EHMT2 (Homo sapiens), Q96KQ7; Potency, µM (top dose mostly 102 µM), without a hit: at the highest dose activity, negative = inhibition, actives largely listed as inhibitors; also: potency is read from the fitted curve at half-maximal effect; % is scaled to controls: 0 for no effect and ±100 for the full control effect; nearly all actives have a fitted effect of over 75% in size
Target sequence (Q96KQ7 913-1193 limits assumed): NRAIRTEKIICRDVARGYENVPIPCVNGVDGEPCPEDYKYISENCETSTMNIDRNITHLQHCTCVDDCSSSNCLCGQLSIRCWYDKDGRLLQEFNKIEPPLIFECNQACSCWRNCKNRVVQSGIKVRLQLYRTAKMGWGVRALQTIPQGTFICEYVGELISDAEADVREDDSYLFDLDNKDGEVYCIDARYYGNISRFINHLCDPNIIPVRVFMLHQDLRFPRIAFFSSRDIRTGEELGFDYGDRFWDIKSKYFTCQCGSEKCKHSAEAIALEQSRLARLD
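Quantitative HTS format: methyltransferase activity on a biotin-tagged H3K9 peptide is measured by AlphaScreen, using a rabbit anti-monomethyl-H3K9 antibody with streptavidin donor and anti-IgG acceptor beads. Final levels are 20 nM enzyme, 500 nM peptide, 20 uM SAM; 2 h RT.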
CtBP-E1A blk = qHTS Assay for Inhibitors of the CtBP/E1A Interaction | activity change, % (no concentration beside the values) | AID 651724, 2012 | 340,000 tested, 0.49% active | AlphaScreen GST-E1A/His-CtBP binding, 1536-well; hits give low values | CtBP / adenovirus E1A interaction (AlphaScreen); in the data active = activity change below about -65%; inconclusive = mostly about -30% to -63%; also: % is scaled to controls: 0 for no effect and ±100 for the full control effect
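In 5 uL wells, 23 nL compound meets equimolar GST-E1A and His-CtBP (5X stock 125 nM each) for 2 h, 37 °C. Beads (5X, 50 ug/mL) then 1 h, 37 °C, dark.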
* = called active by the depositor; ? = inconclusive; / = not tested or not shown; ! = a repeat was not active; [ ] = another dose, or the depositor's remark. Unless noted, calls follow the shape of the dose curve; as a rule, active = well fitted inhibition curve with a large enough effect; inconclusive = small, poorly fitted or top-dose-only effect; inactive = no such curve, though single readings can be large or run the other way.

SMILES | HP1b binding inh | JMJD2A Tudor | Six1-Eya2 blk | BAZ2B block | G9a inh | CtBP-E1A blk
Cc1ccc(C(=O)NC(=S)N2CC(C)OC(C)C2)cc1[N+](=O)[O-] (centres undefined) | 3% | -29% | 2 | -32% | 40µM* | 6
COc1ccc(-c2cnc3c(NC(C)=O)cc(-c4ccc(C(=O)N5CCOCC5)cc4)cn23)cc1OC | / | / | -2 | / | / | -10
COc1ccc(CNC(=O)CCn2c(=O)c3cccn3c3ccc(F)cc32)cc1OC | 67% | 3% | / | -13% | 4%[59 µM] | /
Cc1ccc(NC(=O)N2CC3CCCN3c3ccccc32)cc1Cl (centres undefined) | ? | 40µM* | / | 28µM* | 8.9µM* | /
CC(C)Oc1ccc(C(=O)NCC(c2ccc(N(C)C)cc2)N2CCc3ccccc32)cc1 (centres undefined) | ? | 7.1µM* | / | 16µM* | 14µM* | /
CCN(C(=O)CSc1nnc2ccccn12)c1c(N)n(Cc2ccccc2)c(=O)[nH]c1=O | 52% | 2% | 4 | 5% | 50µM* | 7
Cc1ccc(-n2c(CCC(=O)O)ccc2-c2cccs2)cc1 | -7% | ? | -8 | 50µM* | ? | 7
CC(=O)N1CCC(=NNc2ncc(C(F)(F)F)cc2Cl)CC1 | 33% | -22%[57.1 µM] | -17 | 35µM* | -18% | -9
Cc1cc(C)c(NC(=O)c2c[nH]c(=S)n2-c2ccc(F)cc2)c(C)c1 | 28% | ? | 4 | -21% | 2.8µM* | /
O=C(/C=C/c1ccccc1[N+](=O)[O-])c1ccc(F)cc1 | 6% | -3% | 6 | -16% | 40µM* | -7
Brc1ccc2nc(-c3ccccc3)c(Nc3ccc4c(c3)OCO4)n2c1 | 38% | 3% | / | 3% | -7%[59 µM] | /
COc1ccc(N=C2C(=O)Nc3ccccc32)cc1 | -2% | -24% | 1 | 6% | ? | -6
O=S(=O)(c1ccc2c(c1)OCCO2)N1CCN(S(=O)(=O)c2cccs2)CC1 | / | -14% | / | / | / | /
CCn1c(SCC(=O)N2CCOCC2)nc2oc3c(Cl)cc(Cl)cc3c(=O)c2c1=O | / | / | / | ? | 40µM* | /
CCCSc1ncc(Cl)c(C(=O)Nc2nc3ccc(C)cc3s2)n1 | 46% | -2% | / | -3% | 8%[59 µM] | /
O=C(Cc1c(F)cccc1Cl)NNC(=O)Nc1ccc2c(c1)OCO2 | 25% | -1% | 0 | 2% | -2% | 0
COc1ccc(Nc2nc(N)nc(CSC(=S)N3CCN(C)CC3)n2)cc1 | 24% | -12% | 0 | ? | / | /
CCCNC(=O)C(=O)NCc1ccccn1 | 12% | 3% | 4 | -21% | ? | 5
COc1ccc(OCCOCCN2CCc3ccccc3C2)cc1 | ? | 2.5µM* | -3 | 50µM* | 10µM* | -3
CC1(C)CCCN(C(=O)c2coc(=O)c(Br)c2)C1 | -95% | 18µM* | ? | 20µM* | / | 10
CCCCn1c(N)c(N(CC(C)C)C(=O)C2CC(=O)N(Cc3ccccc3)C2)c(=O)[nH]c1=O (centres undefined) | 31% | -1% | 0 | 6% | 14µM* | 1
CC(NC(=O)/C(=C\c1ccco1)NC(=O)c1ccco1)C(=O)O (centres undefined) | 41% | -5% | 3 | -3% | 35µM* | 7
CCN(CC)C(=O)Cn1cc(SCC(=O)Nc2cccc(F)c2)c2ccccc21 | 57% | -17% | / | -4% | 5%[59 µM] | /
CCOC(=O)c1cc(-c2ccc(N)cc2)sc1N | -51% | 45µM* | -24 | 32µM* | ? | -26
O=C(NNc1cc(Cl)cc(Cl)c1)C1CCC1 | 20% | -7% | 2 | 4% | ? | 2
SMILES | HP1b binding inh | JMJD2A Tudor | Six1-Eya2 blk | BAZ2B block | G9a inh | CtBP-E1A blk
COc1ccc(C(=O)Nc2ccc(/C(C)=N/NC(=O)c3ccncc3)cc2)cc1 | / | / | / | 50µM* | 22µM* | /
Oc1ccc(CCNc2c3ccccc3nc3ccccc23)cc1O | 14% | 28µM* | ? | ? | -1%[0.501 µM] | ?
CCN(Cc1ccccc1)Cc1c(F)cccc1F | ? | 20µM* | 14 | / | ? | 13
CC(=O)Oc1ccc(C(=O)Cc2ccccn2)c(O)c1 | 38% | -32% | 0 | ? | ? | -6
C=C(C)C1CC=C(CN2CCN(Cc3ccccc3)CC2)CC1 (centres undefined) | 41% | -22% | 8 | -35% | ? | /
CN(C(=S)Nc1ccc(SC(F)F)cc1)c1ccc(O)cc1 | 71µM* | ? | -2 | ? | 1.4µM* | -3
CS(=O)(=O)Nc1ccccc1C(=O)OCC(=O)NCc1cccs1 | 34% | 2% | 2 | / | / | 0
COC(=O)c1c(C)oc2c1cc(NS(=O)(=O)c1ccc(C(=O)O)cc1)c1ccccc12 | 1% | -32% | -27 | ? | 35µM* | -12
O=C(Nc1nc2ccc(F)cc2s1)C1CCN(S(=O)(=O)c2cc([N+](=O)[O-])ccc2Cl)CC1 | -8% | ? | -26 | ? | 22µM* | -7
C=CCn1c(CCn2c3ccccc3c3ccccc32)n[nH]c1=S | 15% | -29% | 9 | 10% | ? | -5
COC(=O)[C@]12CCCCC=C1N(CCc1ccc(OC)c(OC)c1)C(=O)[C@H](CC(=O)N1CCOCC1)C2 | / | / | 5 | / | / | 7
O=C(NNC(=O)c1cccs1)c1cccnc1 | 20% | -7% | 3 | 3% | -7%[59 µM] | 5
CCC(C)NC(=O)CSc1nc2cc3c(cc2c(=O)n1CCCC(=O)NCc1ccc2c(c1)OCO2)OCO3 (centres undefined) | 8% | -10% | / | -2% | 5%[59 µM] | /
Cc1ccc(C)c(NC(=S)NCCc2ccc(F)cc2)c1 | 1% | -30% | -9 | -4% | 11% | /
COC(=O)NCC(c1cccnc1)N1CCN(c2ccc(F)cc2)CC1 (centres undefined) | ? | -22% | / | -12% | ? | /
Cc1cc(S(=O)(=O)Nc2cccc(Cl)c2)c(C)s1 | 45% | -1% | -10 | / | 2% | -2
CCc1cc2c(CN3CCN(Cc4ccccc4)CC3)cc(=O)oc2cc1O | 41% | ? | -7 | ? | 45µM* | 0
